target: SLC13A5; test: pooled miR-30 sensor sort-seq; sequence = guide strand; settings: shRNA
Also: reference of the scale not given here.

| Sequence | sensor-assay potency score (higher = more potent) |
| --- | --- |
| TTGTCCACCAGCTCCAGGCCGG | -0.842 |
| TACACAACCTCTTCCGCTCTTG | -0.374 |
| TTTTTCTTGCTCTCTAGCCCGC | -0.694 |
| TTATGTTCATTATGACTCCTGT | 0.0164 |

target: SLC16A5; test: as above; settings: shRNA

| Sequence | sensor-assay potency score (higher = more potent) |
| --- | --- |
| TTGGCCTGCAGTACCGCCTTTG | -1.15 |
| TAACAAAGTAACCTCCTACTTT | 0.00812 |
| TTGCTGGCCTGGAACTCCCATT | -1.48 |
| ATGTACACGCAGTAGCCTGTGT | -0.541 |
| TTGCAGTTCAGTGAAGAAGATG | -1.64 |
| TTGCTTGGCCTGCAGTACCGCC | -1.47 |
| TAGCTAAAGTTGTTGGTGGCGT | -0.44 |
| TTGCTTCCCAGGACCGTCTTTG | -0.623 |
| TTGAGCAGGAGTGCCAGGCTGA | -0.145 |
| TTCTGCAGGGCGTAGAAGCTGC | -0.98 |
| TTCAGTGAAGAAGATGCCGATA | -0.558 |
| TAGAAAACATAGCTAAAGTTGT | -0.585 |

target: SLC17A2; test: as above; settings: shRNA

| Sequence | sensor-assay potency score (higher = more potent) |
| --- | --- |
| ATTAGATAGACCTTGCTGCTGA | 0.973 |
| TTTCGCACAGTGATCAATCTGA | 0.624 |
| TCATAAATCACTGTGAACCATA | -0.911 |
| TCTGATGTTAACATGGAGCAGA | -0.539 |
| AAATTGTACAGCTTGCAGCAGC | -0.887 |
| ATGAACAGAAATCTGGACCTTT | 0.387 |
| TAAACTGACCTGTCCATGCCAT | -0.0582 |
| TTTTTTGCTCCAAATATCCCTG | -0.408 |
| TTATGGGGACAGCTCGTCCAGG | -1.25 |
| TATGTTAGGATGATGGTGCATA | -0.486 |

target: SLC17A8; test: as above; settings: shRNA

| Sequence | sensor-assay potency score (higher = more potent) |
| --- | --- |
| TATGAGGAACACATTCTGCCAT | 0.122 |
| ATGAGGAACACATTCTGCCATT | -1.42 |
| TTTTCCATCAACATATACGGTG | -0.405 |
| TACGGTGCTATTGTTGACCATT | -0.977 |
| TTACTTAGACTAACCACGTTGG | -0.0532 |
| TACAACGATTGTCATAACCATG | -1.63 |
| TAAGACATCTTCTTTTTGGGAC | 0.433 |
| TTTACTTAGACTAACCACGTTG | -0.016 |
| TATATTATTGTGATTTCCCTGA | 0.059 |
| TTTCATTGTAGTATTTCTCTGT | 0.732 |
| TAAATCTATAATTTTTTCCGTA | -0.398 |
| TTTCCATCAACATATACGGTGC | -0.418 |

Source: the OligoGym collection
